# From PubChem BioAssay (NCI)
# This is part of a sample that, as a whole, favours compounds with a hit. Of some 79,000 tested, about 15% had one in any assay. A number with no mark means an inactive call. Active and inactive are the calls of the source. No stated cut-off is given here; in the data, active means growth inhibition above about 70%; inactive means the rest.
# Key:
# [1] = NCI Yeast Anticancer Drug Screen. Data for the rad52 strain (AID 147);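 further: 0% = growth of vehicle-treated control cultures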; conditions: S. cerevisiae rad52 mutant growth inhibition, active compounds read high
# Summary of the method: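 Genetically altered yeast (DNA damage repair defect) treated with compound; inhibition calculated relative to vehicle.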
# [2] = NCI Yeast Anticancer Drug Screen. Data for the wt1 strain (AID 149);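 further: 0% = growth of vehicle-treated wt1 cultures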; conditions: S. cerevisiae wt1 strain (SPY 50644) growth inhibition, active compounds read high
# Summary of the method: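 Growth inhibition read against vehicle controls after compound exposure of the wt1 yeast strain.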
# [3] = NCI Yeast Anticancer Drug Screen. Data for the rad50EPP+ strain (AID 151);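 further: 0% = growth of vehicle-treated control cultures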; conditions: S. cerevisiae rad50 mutant strain, active compounds read high
# Summary of the method: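 Strain rad50EPP+; compound exposure; % growth inhibition vs vehicle.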
# [4] = NCI Yeast Anticancer Drug Screen. Data for the mgt1 strain (AID 153); conditions: S. cerevisiae mgt1 mutant growth inhibition, active compounds read high
# Summary of the method: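 Read-out: yeast growth inhibition vs vehicle control. Strain mgt1, drawn from a panel altered in DNA damage repair or cell cycle control.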
# [5] = NCI Yeast Anticancer Drug Screen. Data for the rad50 strain (AID 155);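 further: 0% = growth of vehicle-only cultures of the same strain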; conditions: S. cerevisiae rad50 strain growth inhibition, active compounds read high
# Summary of the method: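 Readout: growth inhibition relative to vehicle-treated cultures. Compound exposure was carried out in a genetically defined yeast strain deficient in DNA damage repair.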
# [6] = NCI Yeast Anticancer Drug Screen. Data for the mec2-1 strain (AID 157); conditions: S. cerevisiae mec2-1 strain, active compounds read high
# Summary of the method: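 Cells of the genetically defined mec2-1 yeast strain are incubated with test compound. Inhibition of growth is calculated against vehicle-treated controls.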
# [7] = NCI Yeast Anticancer Drug Screen. Data for the rad14 strain (AID 159);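 further: 0% = growth of vehicle-treated control cultures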; conditions: S. cerevisiae rad14 strain growth inhibition, active compounds read high
# Summary of the method: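 Growth inhibition vs vehicle controls; genetically altered yeast strain (DNA damage repair defect) treated with test compounds.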
# [8] = NCI Yeast Anticancer Drug Screen. Data for the sgs1 mgt1 strain (AID 161);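 further: 0% = growth of cultures given vehicle only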; conditions: S. cerevisiae sgs1 mgt1 strain, active compounds read high
# Summary of the method: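 Mutant yeast exposed to compound; growth scored against vehicle-only wells.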
# [9] = NCI Yeast Anticancer Drug Screen. Data for the CLN2oe strain (AID 163);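 further: 0% = growth of vehicle-only control cultures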; conditions: S. cerevisiae CLN2oe strain, active compounds read high
# Summary of the method: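 Strain altered in cell-cycle control, incubated with compound; growth compared to solvent-treated controls.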
# [10] = NCI Yeast Anticancer Drug Screen. Data for the cln2 rad14 strain (AID 165);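 further: 0% = growth equal to vehicle treated cultures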; conditions: S. cerevisiae cln2 rad14 strain, active compounds read high
# Summary of the method: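 The screen exposed genetically defined yeast (cln2 rad14) to test compounds and scored growth inhibition relative to vehicle-treated controls.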
# [11] = NCI Yeast Anticancer Drug Screen. Data for the bub3 strain (AID 167); conditions: S. cerevisiae bub3 mutant strain, active compounds read high
# Summary of the method: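 Readout: yeast growth inhibition, expressed relative to vehicle-only wells. The test organism is a mutant strain from a panel with lesions in DNA repair or checkpoint genes.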
# [12] = NCI Yeast Anticancer Drug Screen. Data for the wt2 strain (AID 169);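 further: 0% = growth of vehicle-treated yeast cultures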; conditions: S. cerevisiae wt2 strain growth inhibition, active compounds read high
# Summary of the method: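 Steps: yeast strain treated with compound; growth recorded; inhibition calculated relative to cultures given vehicle alone.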
# [13] = NCI Yeast Anticancer Drug Screen. Data for the mlh1 strain (AID 171);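 further: 0% = growth of vehicle-treated control cultures of the same strain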; conditions: S. cerevisiae mlh1 strain growth inhibition, active compounds read high
# Summary of the method: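 Yeast screen: mutant strain plus compound, growth scored against vehicle control wells.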
# [14] = NCI Yeast Anticancer Drug Screen. Data for the sgs1 strain (AID 173);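 further: 0% = growth of vehicle-only control cultures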; conditions: S. cerevisiae sgs1 mutant, active compounds read high
# Summary of the method: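 Inhibition of yeast growth served as the measure. The mutant strain was treated with each compound, and growth was normalised to cultures receiving vehicle alone.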
# [15] = NCI Yeast Anticancer Drug Screen. Data for the mlh1 rad18 strain (AID 175); conditions: S. cerevisiae mlh1 rad18 strain growth inhibition, active compounds read high
# Summary of the method: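 Compound-treated yeast growth, normalised to vehicle controls. Strain bears defined DNA repair mutations.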
# [16] = NCI Yeast Anticancer Drug Screen. Data for the rad18 strain (AID 177); conditions: S. cerevisiae rad18 mutant growth inhibition, active compounds read high
# Summary of the method: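 Inhibition values reflect reduced yeast growth compared with vehicle-treated controls, using a strain engineered with a DNA damage repair defect.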
# [17] = at 5.0 µM (retest, dose inferred, filed as 0.5)
# [18] = at 50.0 µM (retest, dose inferred, filed as 5.0)
compound,measurement,setting,value
O=C1C=CC(=O)C1(Br)Br,growth inhibition,[1]; at 1.2 µM,7%
same,growth inhibition,[1]; at 3.7 µM,24%
same,growth inhibition,[1]; at 11.0 µM,62%
same,growth inhibition,[1]; at 33.0 µM,95% (active)
same,growth inhibition,[1]; at 100.0 µM,99% (active)
same,growth inhibition,[2]; at 1.2 µM,-1%
same,growth inhibition,[2]; at 3.7 µM,0%
same,growth inhibition,[2]; at 11.0 µM,8%
same,growth inhibition,[2]; at 33.0 µM,66%
same,growth inhibition,[2]; at 100.0 µM,99% (active)
same,growth inhibition,[3]; at 1.2 µM,2%
same,growth inhibition,[3]; at 3.7 µM,15%
same,growth inhibition,[3]; at 11.0 µM,33%
same,growth inhibition,[3]; at 33.0 µM,71% (active)
same,growth inhibition,[3]; at 100.0 µM,99% (active)
same,growth inhibition,[4]; at 1.2 µM,1%
same,growth inhibition,[4]; at 3.7 µM,-4%
same,growth inhibition,[4]; at 11.0 µM,25%
same,growth inhibition,[4]; at 33.0 µM,91% (active)
same,growth inhibition,[4]; at 100.0 µM,99% (active)
same,growth inhibition,[5]; at 1.2 µM,4%
same,growth inhibition,[5]; at 3.7 µM,24%
same,growth inhibition,[5]; [17],21%
same,growth inhibition,[5]; at 11.0 µM,65%
same,growth inhibition,[5]; at 33.0 µM,94% (active)
same,growth inhibition,[5]; [18],99% (active)
same,growth inhibition,[5]; at 50.0 µM,99.6% (active)
same,growth inhibition,[5]; at 100.0 µM,99% (active)
same,growth inhibition,[6]; at 1.2 µM,1%
same,growth inhibition,[6]; at 3.7 µM,5%
same,growth inhibition,[6]; [17],3%
same,growth inhibition,[6]; at 11.0 µM,23%
same,growth inhibition,[6]; at 33.0 µM,77% (active)
same,growth inhibition,[6]; [18],100% (active)
same,growth inhibition,[6]; at 50.0 µM,99.8% (active)
same,growth inhibition,[6]; at 100.0 µM,99% (active)
same,growth inhibition,[7]; at 1.2 µM,1%
same,growth inhibition,[7]; at 3.7 µM,13%
same,growth inhibition,[7]; at 11.0 µM,28%
same,growth inhibition,[7]; at 33.0 µM,88% (active)
same,growth inhibition,[7]; at 100.0 µM,99% (active)
same,growth inhibition,[8]; [17],54%
same,growth inhibition,[8]; [18],99% (active)
same,growth inhibition,[8]; at 50.0 µM,99.2% (active)
same,growth inhibition,[9]; at 1.2 µM,-5%
same,growth inhibition,[9]; at 3.7 µM,3%
same,growth inhibition,[9]; at 11.0 µM,18%
same,growth inhibition,[9]; at 33.0 µM,75% (active)
same,growth inhibition,[9]; at 100.0 µM,98% (active)
same,growth inhibition,[10]; [17],11%
same,growth inhibition,[10]; [18],99% (active)
same,growth inhibition,[10]; at 50.0 µM,99.2% (active)
same,growth inhibition,[11]; at 1.2 µM,3%
same,growth inhibition,[11]; at 3.7 µM,3%
same,growth inhibition,[11]; [17],28%
same,growth inhibition,[11]; at 11.0 µM,18%
same,growth inhibition,[11]; at 33.0 µM,95% (active)
same,growth inhibition,[11]; [18],99% (active)
same,growth inhibition,[11]; at 50.0 µM,99.4% (active)
same,growth inhibition,[11]; at 100.0 µM,99% (active)
same,growth inhibition,[12]; at 1.2 µM,-4%
same,growth inhibition,[12]; at 3.7 µM,-4%
same,growth inhibition,[12]; at 11.0 µM,24%
same,growth inhibition,[12]; at 33.0 µM,97% (active)
same,growth inhibition,[12]; at 100.0 µM,99% (active)
same,growth inhibition,[13]; at 1.2 µM,1%
same,growth inhibition,[13]; at 3.7 µM,11%
same,growth inhibition,[13]; at 11.0 µM,36%
same,growth inhibition,[13]; at 33.0 µM,95% (active)
same,growth inhibition,[13]; at 100.0 µM,99% (active)
same,growth inhibition,[14]; at 1.2 µM,-13%
same,growth inhibition,[14]; at 3.7 µM,-14%
same,growth inhibition,[14]; at 11.0 µM,75% (active)
same,growth inhibition,[14]; at 33.0 µM,99% (active)
same,growth inhibition,[14]; at 100.0 µM,99% (active)
same,growth inhibition,[15]; [17],78% (active)
same,growth inhibition,[15]; [18],99% (active)
same,growth inhibition,[15]; at 50.0 µM,99.2% (active)
same,growth inhibition,[16]; at 1.2 µM,15%
same,growth inhibition,[16]; at 3.7 µM,40%
same,growth inhibition,[16]; at 11.0 µM,77% (active)
same,growth inhibition,[16]; at 33.0 µM,95% (active)
same,growth inhibition,[16]; at 100.0 µM,99% (active)
